PubChem BioAssay (EPA / NIEHS)
Results filed as inconclusive are left out. Active and inactive are the calls of the source. Rule for the calls: active = hit-call score of the fitted dose curve at least 0.9, where 1 is the maximum; inconclusive = response in the unintended direction; inactive = score below 0.9.

Experiments:
[1] = ATG_XTT_Cytotoxicity: Cytotoxicity Assessment in the Attagene TRANS-FACTORIAL HepG2 Assay (AID 2283584);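 for AC50: XTT signal for cell number as viability in transfected HepG2 cells; cells exposed to compound for 24 h before reading; active means loss of viability signal versus DMSO baseline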
Outline: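 HepG2 cells transiently transfected with GAL4-UAS multiple reporter units, dosed 24 h; cytotoxicity read by XTT as loss of signal versus DMSO baseline.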

[2] = target: Cellular tumor antigen p53 (Homo sapiens) (UniProt P04637); assay: TOX21_p53_BLA_p2_ratio: Tox21 HCT-116 p53 Agonism Beta-lactamase Assay, Ratio, Phase 2 (AID 2283592)
Cellular tumor antigen p53 (Homo sapiens), sequence (P04637 whole entry, looked up): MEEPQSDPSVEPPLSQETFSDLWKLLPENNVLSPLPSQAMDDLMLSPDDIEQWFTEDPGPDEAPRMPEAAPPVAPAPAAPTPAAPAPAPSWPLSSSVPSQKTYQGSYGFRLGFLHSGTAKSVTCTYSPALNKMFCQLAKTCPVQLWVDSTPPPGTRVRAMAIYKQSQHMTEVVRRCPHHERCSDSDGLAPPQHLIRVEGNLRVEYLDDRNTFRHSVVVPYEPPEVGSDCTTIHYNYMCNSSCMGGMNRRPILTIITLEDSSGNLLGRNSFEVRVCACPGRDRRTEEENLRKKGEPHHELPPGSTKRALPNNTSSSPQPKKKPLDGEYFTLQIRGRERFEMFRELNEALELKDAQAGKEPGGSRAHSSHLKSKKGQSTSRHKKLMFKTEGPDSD
Outline: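 HCT-116 cells with p53-responsive beta-lactamase reporter, 4000 cells/well, preincubated 5 h, then compound in DMSO (217-fold dilution) for 16 h at 37C. CCF4-AM substrate 2 h at room temperature; 460/530 nm emission ratio fitted upward versus DMSO.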

[3] = target: Cellular tumor antigen p53 (Homo sapiens) (UniProt P04637); assay: TOX21_p53_BLA_p3_ratio: Tox21 HCT-116 p53 Agonism Beta-lactamase Assay, Ratio, Phase 3 (AID 2283596)
Outline: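 HCT116 p53-bla cells (4000/well) given compound in DMSO (217-fold dilution) after 5 h, incubated 16 h at 37C. CCF4-AM substrate 2 h at room temperature; 460/530 nm emission ratio, gain fitted against DMSO.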

[4] = target: Cellular tumor antigen p53 (Homo sapiens) (UniProt P04637); assay: TOX21_p53_BLA_p5_ratio: Tox21 HCT-116 p53 Agonism Beta-lactamase Assay, Ratio, Phase 5 (AID 2283599)
Outline: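 HCT-116 cells carrying a p53-inducible beta-lactamase reporter were seeded at 4000 cells/well and dosed after 5 h with compound in DMSO (217-fold dilution). After 16 h at 37C, CCF4-AM substrate was added for 2 h, and the 460/530 nm emission ratio was scored as gain-of-signal versus DMSO.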

[5] = TOX21_p53_BLA_p5_viability: Viability Assessment in the Tox21 HCT-116 p53 Agonism Beta-lactamase Assay, Phase 5 (AID 2283600)
Outline: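 HCT-116 p53 beta-lactamase reporter cells, 4000/well, were exposed to compound (pin transfer, 217-fold dilution) for 16 hours at 37C. Cellular ATP was read by CellTiter-Glo luminescence after 30 min at room temperature.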

[6] = TOX21_p53_BLA_p3_viability: Viability Assessment in the Tox21 HCT-116 p53 Agonism Beta-lactamase Assay, Phase 3 (AID 2283593);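 note: cells exposed to compound for 16 h before reading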
Outline: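 HCT-116 cells (4000/well) rested 5 h at 37C, then got DMSO compounds by pin tool (217-fold dilution) for 16 h at 37C, 5% CO2. After the bla read, CellTiter-Glo was added and luminescence read at 30 min, room temperature.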

[7] = TOX21_p53_BLA_p4_viability: Viability Assessment in the Tox21 HCT-116 p53 Agonism Beta-lactamase Assay, Phase 4 (AID 2283597);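 note: hits lower the luminescence signal meaning cytotoxicity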
Outline: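 HCT-116 p53-bla cells, 4000/well, dosed after 5 h attachment and incubated 16 h at 37 °C, 5% CO2. Viability from CellTiter-Glo ATP luminescence after 30 min at room temperature, taken after the beta-lactamase read; loss of signal indicates cytotoxicity.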

[8] = TOX21_p53_BLA_p2_viability: Viability Assessment in the Tox21 HCT-116 p53 Agonism Beta-lactamase Assay, Phase 2 (AID 2283591);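 note: compound exposure lasted 16 h at 37 °C; actives lower the ATP signal meaning cytotoxicity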
Outline: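 HCT-116 p53-bla cells (4000/well) rested 5 h at 37C, then received compounds in DMSO (217-fold dilution) for 16 h at 37C, 5% CO2. After the CCF4 read, CellTiter-Glo was added; ATP luminescence was read after 30 min at room temperature.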

Measured: AC50

CCCOC(=O)c1c(Cl)c(Cl)c(Cl)c(Cl)c1C(=O)OCCC
inactive: [1] | [2]

CC(=O)O[C@H]1C[C@@H]2CC[C@@]1(C)C2(C)C
inactive: [1] | [2] | [3] | [4] | [5]

Cc1cc(S(=O)(=O)O)ccc1N=Nc1c(O)ccc2ccccc12
inactive: [1] | [2] | [5]

Cc1ccc(S(N)(=O)=O)cc1
inactive: [1] | [2] | [6] | [3] | [4]

Cc1ccc(OC(=O)c2ccccc2O)cc1
inactive: [1] | [2] | [6] | [3] | [4] | [5]

Nc1ccc(NCCO)c([N+](=O)[O-])c1
inactive: [1] | [2] | [4]

C[C@@H]1CCN(C(=O)[C@H](CCCN=C(N)N)NS(=O)(=O)c2cccc3c2NC[C@H](C)C3)[C@@H](C(=O)O)C1
inactive: [1] | [2] | [3] | [4] | [5]

O=C(O)COCC(=O)O
inactive: [1] | [2] | [3] | [5]

C=CC(=O)OCCC#N
inactive: [1] | [6] | [4] | [5]

CS(C)=O
inactive: [1] | [2] | [6] | [3] | [7] | [4] | [5]

CCCCC1CCC(O)CC1 (configuration not stated)
inactive: [1] | [2] | [3] | [5]
active: [4] 83.6 µM

O=C1CCCC=CCCCCCCCCCC1
inactive: [1] | [2] | [3]

CC(C)(CO)[C@@H](O)C(=O)NCCC(=O)O
inactive: [1] | [2] | [3] | [4]

CC(C=O)Cc1ccc(C(C)(C)C)cc1 (configuration not stated)
inactive: [1] | [2] | [6] | [3] | [4] | [5]

CC(=O)C(C)O (configuration not stated)
inactive: [1] | [2] | [6] | [7] | [4]

COc1cc(CCC(C)=O)ccc1O
inactive: [1] | [2] | [6] | [4]

O=C(O)c1cccnc1C(=O)O
inactive: [1] | [4] | [5]

CC(=O)OCCCc1ccccc1
inactive: [1] | [2] | [6] | [3] | [4]

CN(C)C(=O)Nc1ccc(Oc2ccc(Cl)cc2)cc1
inactive: [1] | [2] | [6] | [3] | [7] | [4] | [5]

ON=C1CCCCC1
inactive: [1] | [2] | [7] | [4] | [5]

CC(C)OCCO
inactive: [1] | [2] | [6] | [3] | [7] | [4] | [5]

CCCC(=O)C(CC)Sc1ccoc1C (configuration not stated)
inactive: [1] | [6] | [3] | [5]

CCN(CC)C(=O)N(CC)CC
inactive: [1] | [2] | [6] | [3] | [7] | [5]

CCCC[O][Al]([O]CCCC)[O]CCCC
inactive: [1] | [2] | [7] | [4]

CCCCC(CC)(CO)CO
inactive: [1] | [2] | [6] | [4] | [5]

CS(=O)(=O)c1ccc(C2=C(c3ccccc3)C(=O)OC2)cc1
inactive: [1] | [5]

CC[N+](C)(CC)CC
inactive: [1] | [2] | [4]

C=C[Si]1(C)O[Si](C)(C=C)O[Si](C)(C=C)O[Si](C)(C=C)O1 (configuration not stated)
inactive: [1] | [2] | [6] | [3] | [5]

COCCc1ccc(OCC(O)CNC(C)C)cc1 (configuration not stated)
inactive: [1] | [2] | [3] | [4]

Cc1c(Cl)cccc1[N+](=O)[O-]
inactive: [1] | [2] | [6] | [3] | [4] | [5]

OCC(O)c1ccccc1 (configuration not stated)
inactive: [1] | [2] | [6] | [7] | [4]

CC(=O)NCCO
inactive: [1] | [2] | [3] | [7] | [5]

CCCCOC(=O)CCCCCCCC(=O)OCCCC
inactive: [1] | [2] | [4]

CCCCCCC(CO)CCCC (configuration not stated)
inactive: [1] | [2] | [3] | [4]

CCCC(=O)OCCc1ccccc1
inactive: [1] | [3] | [4]

C[Si](C)(C)O[Si](C)(C)C
inactive: [1] | [2] | [6] | [3] | [7] | [4] | [5]

O=[N+]([O-])c1cccc(Cl)c1
inactive: [1] | [2] | [6] | [4]

CCCCCCCCCCCCN1CCCCCC1=O
active: [1] 29.9 µM
inactive: [2] | [6] | [3] | [4]

CCc1ccc(O)c(OC)c1
inactive: [1] | [6] | [4]

CCCCCCCC(=O)OCCCCCC
inactive: [1] | [2] | [6] | [4] | [5]

CCCCCC(C)=O
inactive: [1] | [2] | [3] | [4]

Cc1ccc(-c2ccccc2)cc1
inactive: [8] | [2] | [6] | [4] | [5]

[O-]n1ccccc1=S.[O-]n1ccccc1=S.[Zn+2]
active: [8] 14.3 µM [middle of 4 runs] | [2] 33.8 µM [middle of 4 runs] | [6] 20.3 µM [middle of 4 runs] | [3] 35.7 µM [middle of 4 runs] | [7] 15.4 µM [middle of 4 runs] | [4] 24.8 µM [middle of 4 runs] | [5] 19.1 µM [middle of 4 runs]
